PLC-gamma1 inh: PLC-gamma1 enzyme inhibitors, primary screen, biochemical, fluorescence, purified enzyme | hit rate 0.84% among 370,000 | AID 720700, 2013 | fluorogenic substrate | inhibition, % at 12.2 µM; in the data active means inhibition above about 9.5%
PLC-beta3 inh: human PLC-beta3 inhibitors, primary screen, biochemical, fluorescence. inhibition, % at 12.2 µM. 1-phosphatidylinositol 4,5-bisphosphate phosphodiesterase beta-3 (Homo sapiens), Q01970. hit rate 0.18% among 370,000. Purified PLC-beta3, fluorogenic substrate; in the data active means inhibition above about 11%;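 further: 0% = median of compound wells on plate and 100% = full blocker control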
ADAM10 inh: human ADAM10 inhibitors, primary screen, biochemical, QFRET, HTS; Disintegrin and metalloproteinase domain-containing protein 10 (Homo sapiens), O14672; recombinant ADAM10, EDANS/DABCYL FRET peptide cleavage, 3 h; inhibition, % at 7 µM; hit rate 0.62% among 370,000; AID 720582, 2013;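 active means inhibition above a per-campaign cutoff equal to the mean of compounds falling between control-based bounds plus 3 SD, cut at about 20% in these data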;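 further: 0% = DMSO wells while the 100% control is not disclosed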
ADAM17 inh: ADAM17 inhibitors, primary screen, biochemical, QFRET; recombinant ADAM17, EDANS/DABCYL FRET peptide cleavage; inhibition, % at 6.95 µM; AID 720648, 2013; hit rate 0.83% among 370,000;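 active means inhibition above the mean of compounds lying between control limits plus 3 SD, set per campaign, cut at about 8.5% in these data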;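 further: 0% = DMSO-only wells as the low control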
proKLK7 act: proKLK7 zymogen activators, primary screen, biochemical, fluorescence intensity; AID 652039, 2013; purified proKLK7, EDANS-DABCYL substrate fluorescence; 100% is mature enzyme control, 0% vehicle; hit rate 0.9% among 370,000; Kallikrein-7 (Homo sapiens), P49862; activation, % at 7 µM;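 active means activation above the mean of all tested compounds plus 3 SD, computed per campaign excluding outliers beyond control limits, cut at about 13% in these data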
ADAM10 confirm: human ADAM10 inhibitors, confirmation, biochemical, QFRET, triplicate; shares compounds with ADAM10 inh; ADAM10 QFRET peptide cleavage, EDANS fluorescence; inhibition, % at 6.95 µM; hit rate 1% among 2,100; AID 743208, 2013;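 active means inhibition above about 20% chosen separately for each screening run, limit read from the data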;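 further: 0% = DMSO wells and 100% = marimastat wells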
ADAM17 ctr: ADAM17 inhibitors, counter-screen for ADAM10 exosite inhibitor project, biochemical, QFRET, high throughput. ADAM17 QFRET peptide cleavage, EDANS fluorescence. inhibition, % at 6.95 µM. shares compounds with ADAM10 inh. hit rate 0.5% among 2,100;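 active means mean triplicate inhibition above the solvent-only control wells' mean plus 3 SD, cut at about 12% in these data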;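 further: 0% = DMSO wells and 100% = marimastat wells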
ADAM10 counter: ADAM10 inhibitors, counter-screen for ADAM17 exosite inhibitor project, biochemical, FRET, human ADAM10; hit rate 47% among 2,900; inhibition, % at 6.95 µM; recombinant ADAM10, EDANS/DABCYL FRET peptide cleavage, 3 h; shares compounds with ADAM17 inh;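 active means mean inhibition over the triplicate runs exceeds the activity threshold set in the earlier primary screen, cut at about 20% in these data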;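 further: 0% = DMSO wells and 100% = marimastat wells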
ADAM17 confirm: ADAM17 inhibitors, hit retest, confirmation, biochemical, QFRET peptide cleavage. recombinant ADAM17, EDANS/DABCYL QFRET peptide cleavage. hit rate 65% among 2,900. AID 743257, 2014. inhibition, % at 6.95 µM. shares compounds with ADAM17 inh;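 active means mean inhibition across replicates above the hit cutoff set in the primary screen, cut at about 8.5% in these data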;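 further: 0% = DMSO wells and 100% = marimastat wells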
* = called active by the depositor; i = inactive; . = no result given. In the library only some 2.9% were active in any assay of this set; here they are far more common.

SMILES | PLC-gamma1 inh | PLC-beta3 inh | ADAM10 inh | ADAM17 inh | proKLK7 act | ADAM10 confirm | ADAM17 ctr | ADAM10 counter | ADAM17 confirm
C=CC[C@H](CC(=O)N(CCO)Cc1ccccc1)C(=O)N[C@H](COC(=O)[C@@H](CC=C)CC(=O)OC(C)(C)C)Cc1c[nH]c2ccccc12 | 6.7 | 2.7 | 25.7* | 12.8* | 0.7 | 3.9 | 0.8 | 45.4* | 22.4*
Cc1ccc(C2=CC(=O)C[C@H](c3ccc(F)cc3)C2)cc1 | 7.0 | -2.4 | 27.9* | 12.4* | -0.1 | 1.6 | 0.8 | 22.2* | 17.2*
COc1ccc(OC)c(-c2nnc3n2N=C(c2ccc(OC)c(OC4CCCC4)c2)CS3)c1 | 3.8 | -5.6 | 31.1* | 16.9* | 0.0 | 5.3 | 1.3 | 7.8 | 8.0
CCOC(=O)c1ccc(NC(=O)Cn2nnc(-c3ccccc3C)n2)cc1 | -5.2 | -4.6 | 22.0* | 10.3* | 0.0 | 6.4 | 1.3 | 41.1* | 23.7*
O=C1CCCN1c1ccc(S(=O)(=O)NCCOc2ccccc2)cc1 | 2.2 | -1.3 | 7.3 | -0.9 | -0.7 | . | . | . | .
Cc1ccc(NS(=O)(=O)c2ccc(NC(=O)c3ccc(Br)o3)cc2)c(C)c1 | -0.6 | -1.7 | 23.4* | 10.5* | 0.9 | 6.4 | 1.6 | 31.9* | 15.2*
CCOc1ccc(OCC(=O)N2CCC3(CC2)CC(=O)c2ccccc2O3)cc1 | -10.9 | -12.3 | -93.8 | -25.6 | 0.4 | . | . | . | .
Cc1sc(-c2ccccn2)nc1OC(=O)c1ccc(Cl)cc1 | -2.3 | -3.6 | 0.7 | 0.3 | -0.3 | . | . | . | .
CC(=O)Nc1ccc(S(=O)(=O)NNC2=NS(=O)(=O)c3ccccc32)cc1 | 1.8 | 4.1 | 2.5 | -1.2 | -0.6 | . | . | . | .
C=CCn1cnnc1SCC(=O)NCC1COc2ccccc2O1 (stereo not given) | -0.5 | -1.9 | -0.3 | -3.1 | -0.2 | . | . | . | .
COc1ccc(S(=O)(=O)N(C)C[C@@H]2OCCCC[C@H](C)Oc3ccc(NC(=O)Nc4ccc(C(F)(F)F)cc4)cc3C(=O)N([C@H](C)CO)C[C@H]2C)cc1 | 2.5 | 0.7 | 34.0* | 13.2* | 0.0 | 13.8 | 4.5 | 45.8* | 24.4*
CCCCNC(=O)CS(=O)Cc1nc(-c2cccc(Cl)c2)oc1C (stereo not given) | -1.4 | -4.3 | -3.3 | -0.9 | 0.2 | . | . | . | .
O=C(Cc1ccc(NC(=O)C2CCCN(C(=O)C3CC3)C2)cc1)Nc1ccc(C(=O)N2CCOCC2)cc1 (stereo not given) | 0.7 | -4.2 | -2.0 | -2.0 | 0.3 | . | . | . | .
O=C(CNC(=O)c1ccco1)NCC(=O)OCc1ccc(Cl)cc1 | 0.2 | 0.4 | -0.3 | -4.8 | 0.0 | . | . | . | .
C=CC[C@H](CC(=O)N(CCO)Cc1ccccc1)C(=O)N[C@H](COC(=O)[C@@H](CC=C)Cc1ccc(F)cc1)Cc1ccccc1 | -1.9 | 2.8 | 20.7* | 10.8* | 0.4 | 10.4 | 3.7 | 24.9* | 15.7*
CCOC(=O)c1cc2c(=O)n3ccccc3nc2n(CCOC)c1=NC(=O)C(C)(C)C | -114.8 | -128.0 | i | -166.3 | 12.5 | . | . | . | .
Cc1ccc(S(=O)(=O)NCC2Cc3ccccc3N2S(=O)(=O)c2ccc(C)cc2)cc1 (stereo not given) | 1.5 | -1.7 | 22.1* | 9.2* | . | 7.3 | 2.8 | 38.7* | 16.9*

Screening results from PubChem.
